Inconclusive results are not listed. Calls of active or inactive are those of the source. Calls follow the shape of the dose curve; as a rule, active = well fitted inhibition curve with a large enough effect; inconclusive = small, poorly fitted or top-dose-only effect; inactive = no such curve, though single readings can be large or run the other way.
Experiment: qHTS assay for measurement of the activity of small molecule inhibitors on Zika virus induced Caspase-3 activity in human iPSC derived neural progenitor cells (hNPCs) (AID 1224857); also: % of control where 0% means no effect; nearly all actives have a fitted effect of over 65% in size
Conditions: hNPCs ZIKV-induced caspase-3/7, Caspase-Glo luminescence, 6 h; series mostly up to 45.7 µM; activity change, negative = inhibition: at the top concentration
Excerpt: National Center for Advancing Translational Sciences [NCATS]
Johns Hopkins University School of Medicine
Increase in the Caspase-3 activity indicates an activation of apoptosis cell death pathway caused by Zika virus infection in certain types of neuronal cells including human neural progenitor cells (hNPCs), astrocytes, and astrocytoma cell line (SNB-19). This cell-based caspase-3 activity assay measures the increased caspase-3 activity in the human iPSC derived neural progenitor cells (hNPCs) after a 6-hour Zika virus infection with a luminescence readout. A decrease in the luminescence signal in this assay by small molecule treatment indicates an inhibitory effect of that small molecule on the Zika virus induced caspase-3 activity that may correlate with its effect on reduction of Zika virus caused cell death.
The medium for hNPCs consists of DMEM/F12, N2 supplement (ThermoFisher, Cat.# 17502048), NEAA (ThermoFisher, Cat. # 11140050), 2 ug/ml heparin, 2 uM cyclopamine, and B27 (ThermoFisher, Cat. # 17504044). A Caspase-Glo 3/7 assay kit (catalog number G8092; Promega, Madison, WI) was used to detect caspase-3 activity induced by Zika virus infection in human cells. The reagent mixture was reconstituted as described in the protocol from the manufacturer. Polystyrene tissue culture treated and PDL coated white plates were obtained from Greiner Bio-One (Monroe, NC). Cells were seeded in 384- or 1536-well assay plates and cultured at 37 C with 5% CO2 for 16 to 20 hours. The typical cell seeding density in the 1536-well plate assay is 350 cells/well in 3 ul medium for hNPCs in tissue culture treated plates. Compounds were added to cells and incubated for one hour before addition of ZIKV solution to cells (2 FFU/cell). After incubation at 37 C with 5% CO2 for 6 hours, the reagent mixture of Caspase-Glo 3/7 assay kit was added to each well, followed by incubation at room temperature for 30 minutes. The luminescence intensity of the assay plates was measured using a ViewLux plate reader (PerkinElmer). Data were normalized by using the cell-containing wells without ZIKV as a negative control (0% induction of caspase 3/7 activity) and wells containing ZIKV infected cells (Caspase-3 activity induced) as a positive control (100% induction of caspase 3 activity). The percentage inhibitions of the increased Caspase-3 activity by small molecule inhibitors were then calculated.

| Compound | outcome | activity change, negative = inhibition |
| --- | --- | --- |
| CC[C@H]1CN2CCc3cc(OC)c(OC)cc3[C@@H]2C[C@@H]1C[C@H]1NCCc2cc(OC)c(OC)cc21 | inactive |  |
| O=c1cc[nH]c(=O)[nH]1 |  | -12.6% (inactive) |
| O=C1O[C@H]([C@@H](O)CO)C(O)=C1O |  | -9.73% (inactive) |
| CCCCc1ncc(/C=C(\Cc2cccs2)C(=O)O)n1Cc1ccc(C(=O)O)cc1 | inactive |  |
| O=C1c2c(O)cccc2Cc2cccc(O)c21 |  | -7.92% (inactive) |
| O=c1cc(CO)occ1O |  | 8.21% (inactive) |
| CC(O)CN(CCN(CC(C)O)CC(C)O)CC(C)O (stereo not given) |  | 12% (inactive) |
| CC1=C(/C=C/C(C)=C/C=C/C(C)=C/C(=O)O)C(C)(C)CCC1 | inactive |  |
| O=C(Oc1ccccc1C(=O)O)c1ccccc1O |  | 0.398% (inactive) |
| CN1[C@@H]2CC[C@H]1CC(OC(=O)C(O)c1ccccc1)C2 (stereo not given in full) |  | -4.13% (inactive) |
| CCN(CC)CCOC(=O)C1(C2CCCCC2)CCCCC1 | inactive |  |
| CO/N=C(\C(=O)N[C@@H]1C(=O)N2C(C(=O)O)=C(CSc3nc(=O)c(O)nn3C)CS[C@H]12)c1csc(N)n1 |  | -18.2% (inactive) |
| NC1[C@H]2CN(c3nc4c(cc3F)c(=O)c(C(=O)O)cn4-c3ccc(F)cc3F)C[C@@H]12 (stereo not given in full) | inactive |  |
| O=c1[nH]c(=O)c2[nH]c(=O)[nH]c2[nH]1 |  | -8.73% [at 9.06 µM] (inactive) |
| CN(C)CC[C@@H](c1ccc(Cl)cc1)c1ccccn1 | inactive |  |
| N[C@@H](CSSC[C@H](N)C(=O)O)C(=O)O |  | -8.71% [at 0.568 µM] (inactive) |
| CC(=O)Oc1c(C)c(C)c2c(c1C)CC[C@@](C)(CCC[C@H](C)CCC[C@H](C)CCCC(C)C)O2 |  | -2.5% (inactive) |
| Cc1cc(N)c2ccccc2[n+]1CCCCCCCCCC[n+]1c(C)cc(N)c2ccccc21 |  | 36.2% (inactive) |
| CNC(=O)Oc1ccc2c(c1)[C@]1(C)CCN(C)[C@@H]1N2C | inactive |  |
| Oc1cn2c(n1)Nc1ccc(Cl)c(Cl)c1C2 |  | 17.7% [at 20.5 µM] (inactive) |

| Compound | outcome | activity change, negative = inhibition |
| --- | --- | --- |
| CC(C)c1c(C(=O)Nc2ccccc2)c(-c2ccccc2)c(-c2ccc(F)cc2)n1CC[C@@H](O)C[C@@H](O)CC(=O)O | inactive |  |
| Cc1cc2nc3c(=O)[nH]c(=O)nc-3n(C[C@H](O)[C@H](O)[C@H](O)CO)c2cc1C |  | 13% [at 20.5 µM] (inactive) |
| CCCCN(CCCC)CC(O)c1cc(Cl)cc2c1-c1ccc(Cl)cc1/C2=C/c1ccc(Cl)cc1 (stereo not given) | inactive |  |
| C[C@H]1O[C@H](O[C@H]2[C@H](O)[C@@H](O)[C@@H](O[C@H]3[C@H](O)[C@@H](O)[C@H](O)O[C@@H]3CO)O[C@@H]2CO)[C@H](O)[C@@H](O)[C@@H]1N[C@H]1C=C(CO)[C@@H](O)[C@H](O)[C@H]1O |  | 11.9% (inactive) |
| CCOC(CN1CCN(CC(C)C(=O)c2ccccc2)CC1)c1ccccc1 (stereo not given) |  | -3.7% [at 20.5 µM] (inactive) |
| Nc1ccc(S(=O)(=O)Nc2ccc(Cl)nn2)cc1 |  | 15.8% (inactive) |
| NCC(=O)CCC(=O)O |  | -0.601% (inactive) |
| CCN(CC)CCNC(=O)c1c(C)[nH]c(/C=C2\C(=O)Nc3ccc(F)cc32)c1C | inactive |  |
| O=C(O)CN1C(=O)c2cccc3cccc(c23)C1=O |  | -29.7% (inactive) |
| CNCC(O)c1ccc(O)c(O)c1 (stereo not given) | inactive |  |
| CSc1ccc2c(c1)N(CCC1CCCCN1C)c1ccccc1S2 (stereo not given) | inactive |  |
| Nc1cc(=O)[nH]c(N)n1 | inactive |  |
| CC(C)(C)C(=O)NCCCC(=O)O |  | 2.53% (inactive) |
| CN(N=O)C(=O)N[C@@H]1[C@@H](O)[C@H](O)[C@@H](CO)O[C@@H]1O |  | -16.6% (inactive) |
| Oc1cccc(O)c1 |  | 4.7% (inactive) |
| Cc1c(O)cccc1C(=O)N[C@@H](CSc1ccccc1)[C@H](O)CN1C[C@H]2CCCC[C@H]2C[C@H]1C(=O)NC(C)(C)C | inactive |  |
| NC(=O)NNc1ccccc1 |  | -3.56% (inactive) |
| O=C1NS(=O)(=O)c2ccccc21 |  | -19.9% (inactive) |
| CC(=O)Nc1ccc(/C=N/NC(N)=S)cc1 |  | -0.514% (inactive) |
| Cn1c(=O)c2c(ncn2CC2OCCO2)n(C)c1=O |  | -7.43% (inactive) |

From PubChem BioAssay (NCATS)
